The whole screen tested about 69,000 compounds, of which about 950 (1.4%) showed an effect of 50% or more. Shown is part of a subset that was picked to be rich in strong results.
Test system: Mycobacterium tuberculosis
Assay: Cornell M. t heat shock assay; also: in the data most compounds retested in dose-response had high values
Assay type: functional, organism-based
Set-up: dose or concentration left out as unconfirmed

SMILES | Percent Effect [%]
Cc1oncc1C(=O)NCc1cc(=O)n2c(n1)CN(CC(C)C)CCC2.O=C(O)C(F)(F)F | -11.26
O=C(CN1CCc2sccc2C1)Nc1ccnc2ccnn12 | 101.6
COc1c[nH]c(C(=O)Nc2nc(C)cs2)cc1=O | 69.04
O=C(O)C(F)(F)F.O=C(O)C(F)(F)F.O=C(O)C(F)(F)F.c1cc(CN2CCN3C[C@H](Oc4cncnc4)C[C@H]3C2)ccn1 | 11.96
O=C(NC1CCCC1)[C@@H]1CN(Cc2nccs2)C[C@H]2OCC[C@H]21.O=C(O)C(F)(F)F.O=C(O)C(F)(F)F | -17.32
O=C(C1CC(F)(F)C1)N1C[C@@H]2CN(CC3CC3)CCO[C@@H]2C1.O=C(O)C(F)(F)F | -22.01
C=C/C=c1\c(=C/C)oc2c(NCc3ccccc3)nc(CC)nc12 | 75.04
CC(C)(O)CN1CCC(=O)N(Cc2ccco2)Cc2cc(F)ccc21 | -9.768
COc1ccccc1CN1CC(O)CN(C(=O)OCC(C)C)CC1=O (stereo unspecified) | 1.526
CNC(=O)[C@H]1C[C@@H]2CN(Cc3cccnc3OC)C[C@@H]2N1C(C)=O.O=C(O)C(F)(F)F.O=C(O)C(F)(F)F | -6.106
COc1ncc(CN2CCCC(c3[nH]ncc3S(C)(=O)=O)C2)cn1 (stereo unspecified) | -20.65
O=C(O)C(F)(F)F.O=C1NCC[C@]12CN(CC1CCOCC1)C[C@H]2c1ccccc1 | -6.347
COc1cc(C(=O)N(C)C)ccc1NC(=O)c1ccsc1 | -21.05
Cc1cccc2c1OCCCC2NCc1nnc2n1CCCCC2 (stereo unspecified) | -4.885
CC(C)CN1CCC(N2CCC(C(=O)N(C)C)CC2)CC1.O=C(O)C(F)(F)F.O=C(O)C(F)(F)F | 9.102
O=C(O)C(F)(F)F.O=C1N(CC2CC2)CCC12CCCN(c1ncc(F)cn1)C2 (stereo unspecified) | 23.17
Cc1cc(C(F)(F)F)nc(CNc2cc(C)nc3cc(C)nn23)n1 | 65.55
CC(C)(C)C(=O)N1C[C@H](c2ccsc2)[C@H]2CN(C3CCCCC3)CC[C@H]21.Cl | 6.818
CCc1ncc(C(=O)N2CC[C@@H]3CC[C@H](C2)N3C)cn1 | -16.81
Cl.N#Cc1ccc(NC(=O)C2CSCN2)cc1 (stereo unspecified) | 75.04
OCCNc1cc(N2CCC(n3cc(C4CCCC4)nn3)CC2)ncn1 | 8.872
CN(C)C(=O)c1ccc2c(c1)N(C)C(CC(=O)NCc1ncc[nH]1)CO2 (stereo unspecified) | -1.035
COc1ccc(C)cc1CNC(=O)C1=NN(c2ccccc2)C(=O)CN1 | 30.82

SMILES | Percent Effect [%]
O=C(Nc1cc(Cl)ccn1)c1nc(N2CCCC2)ncc1Cl | 5.327
O=C(O)C(=O)O.c1coc(CN2CCC(c3ccc4c(c3)OCO4)CC2)c1 | 5.355
O=C(O)C1(Oc2ccc3c(c2)OCO3)CCN(C2CCOCC2)CC1 | -2.757
CNC(=O)[C@H]1C[C@@H]2CN(Cc3ccc(C)cc3)C[C@H]1O2.O=C(O)C(F)(F)F | 33.5
CCNC(=O)NC(=O)CNC(C)(C)c1ccc2c(c1)OCCO2 | 11.57
COCCN1CCC2(CC1)C(=O)Nc1ccc(C(=O)NC(C)C)cc12.O=C(O)C(F)(F)F | -30.6
COCCN1C2(CCN(CC3CC3)C2)c2ccccc2S1(=O)=O.O=C(O)C(F)(F)F (stereo unspecified) | 3.018
CC(C)Cc1ncc2c(n1)CN(c1nccc(N(C)C)n1)C2 | 7.671
Cn1cc(CN2CCC3(CC2)CCN(C(=O)c2cscn2)CC3)cn1.O=C(O)C(F)(F)F | -25.9
Cc1ccc(CN(Cc2ncc[nH]2)C2CC(C)(C)NC(C)(C)C2)o1.O=C(O)CC(O)(CC(=O)O)C(=O)O | 28.54
CCc1nnc(CSc2ccccn2)o1 | 0.1559
O=C(O)C(F)(F)F.c1cnc(N2CCO[C@@H]3CN(Cc4ccoc4)C[C@@H]3C2)nc1 | -2.175
Cc1nc2c(C)cccc2cc1C(=O)N1CCC2(CC1)NCCNC2=O | -15.56
O=C(O)C(F)(F)F.O=C(c1cscn1)N1CC[C@]2(C[C@@H](OCCN3CCCC3)CO2)C1 | 0.0126
Cc1cc2cccc(NC(=O)N3CC[C@@H]4CC[C@H](C3)N4C)c2o1 | 25.84
O=C(NC1CC1)c1cn(C2CCN(c3cc(C4CC4)ncn3)CC2)nn1 | 61.79
Cc1cc(N2CCN(Cc3cn(C)nc3C)CC2)cc(C2CCCN2)n1.Cl (stereo unspecified) | -11.47
COCCN1CCC12CCN(C(=O)c1ccc(C)nc1)C2.O=C(O)C(F)(F)F (stereo unspecified) | 29.56
CN(Cc1ccncc1)Cc1nccn1Cc1ccccc1 | 6.234
CS(=O)(=O)N1CCC(Nc2ccc(C#N)c(C(F)(F)F)c2)CC1 | -3.037
O=C(NCCc1cccs1)[C@H]1CO[C@H]2CCN(CC3CC3)C[C@H]2C1.O=C(O)C(F)(F)F | 1.069
Cc1ccc(-n2nnc(C(=O)NCC3CCCCC3)n2)cc1 | 10.71
COc1cccc(CN2C[C@@H]3COC[C@]3(CNC(=O)C3CC3)C2)c1.O=C(O)C(F)(F)F | 18.07

SMILES | Percent Effect [%]
Cc1cccc(-c2ccc(C(=O)N3CCSCC3)c(=O)[nH]2)c1 | 96.07
CCN(CCn1c(=O)oc2ccccc21)CC1CCOCC1 | 86.99
Cc1ncnc(N2CCCN(c3nc4ccccc4s3)CC2)c1C | 10.22
COc1ccc2c(c1)CN(Cc1ccco1)C(=O)CCN2 | 54.29
CC(C)c1nnc2n1CC(CNCc1ccsc1)CC2 (stereo unspecified) | -8.8
Cn1cc(NC(=O)CCc2ccsc2)ccc1=O | 27.26
O=C(CCC1CCCO1)NS(=O)(=O)c1ccc(Cl)cc1 (stereo unspecified) | 2.708
CN(C)C[C@@H]1CN(C2CCN(c3ccc(Cl)cc3)CC2)C[C@@H]1CO | 39.93
Cc1cnn(C2CN(Cc3noc(C4CC4)n3)C2)c1 | 9.159
C1CN(CC2CC2)C(COCC2CC2)c2nnn(CC3CC3)c21.O=C(O)C(F)(F)F (stereo unspecified) | -14.94
O=C(O)C(F)(F)F.O=C(O)C(F)(F)F.O=C(O)C(F)(F)F.c1ccc(NCc2cn3c(n2)CN(Cc2cccnc2)CC3)nc1 | 2.185
CCN1CCc2cc(-c3cncn3CC(=O)NC(C)(C)C)ccc21.Cl | 19.95
COCCN(Cc1cc(O)nc2ccccc12)C(=O)NC(C)C | 104.4
Cc1cc(Nc2ncccn2)nc(C2CCCN(CCO)C2)n1 (stereo unspecified) | 17.06
O=C(O)C(F)(F)F.O=C(c1ccsc1)N1CCO[C@@H]2CN(Cc3nccs3)C[C@@H]2C1 | 10.37
COCCN1CCCC12CCN(C(=O)CC1CCCC1)CC2.O=C(O)C(F)(F)F | -21.16
O=C(O)C(F)(F)F.c1ccc2c(c1)N(CC1CCOC1)CC21CCN(c2cnccn2)CC1 (stereo unspecified) | 16.03
O=C(O)C(F)(F)F.O=C(c1ccncc1F)N1CCc2onc(COc3cccnc3)c2C1 | 2.972
Cc1nc(NC(=O)CCc2c(C)nc3cc(O)nn3c2C)sc1C | 27.32
CC(C)N1CCC2(C=C(C(=O)NC3CC3)c3ccccc32)CC1.O=C(O)C(F)(F)F | -2.25
CN(C(=O)C1CCOCC1)[C@@H]1CCC[C@@H](N2CCCC2)[C@@H]1O | 60.86
COCCN1CCN(c2cccc(C)n2)Cc2ccc(C)nc21.O=C(O)C(F)(F)F.O=C(O)C(F)(F)F | 28.62
CCOCCCn1c(NC(=O)c2ccnc(C)n2)nc2ccccc21 | 94.99

SMILES | Percent Effect [%]
Cc1nc(CN2CCC23CCN(C(=O)c2ccco2)CC3)cs1 | -3.59
Cl.NCCc1cc(N2CCOCC2)nc(NC2CC2)n1 | -1.001
C[C@H]1CN(CC2CCOCC2)C[C@@]12CCN(Cc1cccnc1)C2=O.O=C(O)C(F)(F)F.O=C(O)C(F)(F)F | 4.288
O=C(O)C(F)(F)F.O=C(O)C(F)(F)F.O=C1COC2(CCN(Cc3ccncc3)CC2)CN1 | -17.34
CN(C)S(=O)(=O)NCc1cccnc1Oc1ccccc1 | -4.23
Cc1ncc(CNCCO)c2cc(C(=O)c3ccc(Br)cc3)oc12.Cl | 80.79
Cc1cccc(Cc2cc(C)nc(C3CCCNC3)c2)c1 (stereo unspecified) | -6.804
COCCn1cc2c(n1)C(CNCc1nccs1)OCC2.O=C(O)C(F)(F)F.O=C(O)C(F)(F)F (stereo unspecified) | -27.8
CC(=O)N1CCc2c(nc(N(C)C)nc2NCc2cccs2)C1 | -2.548
CC(=O)c1ccc(NC(=O)c2ccc3c(c2)C2(CCCCC2)CN3)cc1.O=C(O)C(F)(F)F | 36.54
COc1ccc2[nH]c(CNc3cc(C4CCNCC4)nc(C)n3)cc2c1 | 101.5
Fc1cnc(N2CCCC3(CCN(Cc4ccco4)C3)C2)nc1.O=C(O)C(F)(F)F.O=C(O)C(F)(F)F (stereo unspecified) | -39.88
Cc1cc(-c2cnn(CCNC(=O)c3cc[nH]n3)c2C2CC2)on1 | 53.69
Cc1ccc(N2CCC(c3cc(Cc4ccccc4)n[nH]3)CC2)nn1 | 6.303
O=C(CN1CCOC(CNc2cccnn2)C1)N1CCCCC1 (stereo unspecified) | 57.16
Cc1cnc(CNC(=O)[C@@]23CCO[C@@H]2CCNC3)cn1.O=C(O)C(F)(F)F | 23.9
CCN(CC)Cc1ccc(C(=O)N2CCN(CC(C)O)CC2)o1 (stereo unspecified) | 61.39
O=C1CCNc2ncc(-c3ccccc3Cl)cc2CN1C1CC1 | 39.75
CCc1ccc2c(C3CN(C(C)=O)C3)ncn2c1 | -5.457
COCCC(=O)N1CCC(c2cc(O)n(C)n2)C1 (stereo unspecified) | 9.695
CNc1cc(C2CN(Cc3scnc3C)CCO2)nc(C)n1 (stereo unspecified) | 67.88
N#Cc1cccc(CN2Cc3nccn3CC(COCC3CC3)C2)c1.O=C(O)C(F)(F)F (stereo unspecified) | -23.01

From ChEMBL document CHEMBL3988442, “University of Dundee, Small-Polar-MMV Screening Library” (2021)
